This note sets out measurements from PubChem BioAssay (NCI).

Among the test systems are DU-145 prostate; K-562 leukemia; MALME-3M melanoma; MDA-MB-231 breast; RXF 393 renal; SF-268 CNS; SF-295 CNS; SF-539 CNS; UACC-257 melanoma; M14 melanoma; HCT-15 colon; SNB-75 CNS; SNB-19 CNS; U251 CNS; PC-3 prostate; SK-MEL-5 melanoma; UACC-62 melanoma; LOX IMVI melanoma; SK-MEL-28 melanoma; HT29 colon.
Holding throughout (experiment): NCI-60 one-dose screen, 48 h (100 = growth as untreated, 0 = no growth, -100 = all killed)
What all share (details): 10 µM unless noted

Compounds without any hit were thinned out: in the full panel of roughly 83,000, 20% have a hit.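 96-well plates, one dose, 48 hours. Percent growth reported; active if below 10.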 Values without a mark were called inactive. The source made the active and inactive calls.

Regarding `CN1CC[C@@H](c2c(O)cc(O)c3c(=O)cc(-c4ccccc4Cl)oc23)[C@@H]1CO`, the growth in the test on DU-145 prostate is 10.7%; with K-562 leukemia, 4.81% (active); in the test with MALME-3M melanoma, -46.8% (active); in the test with MDA-MB-231 breast, 6.99% (active); in the test on RXF 393 renal, -62.8% (active); in the test with SF-268 CNS, 3.32% (active). In addition, the growth was 3.04% (active) in the test on SF-295 CNS; -33.3% (active) in the test with SF-539 CNS; -25.8% (active) with UACC-257 melanoma; -35.4% (active) in the test on M14 melanoma; 3.39% (active) in the test on HCT-15 colon; -63.9% (active) in the test with SNB-75 CNS. Moreover, the growth in the test with SNB-19 CNS was 10.2%; in the test with U251 CNS, 4.32% (active); in the test with PC-3 prostate, 1.22% (active); in the test with SK-MEL-5 melanoma, -9% (active); in the test with UACC-62 melanoma, -51.4% (active); with LOX IMVI melanoma, 6.25% (active). Further, the growth in the test on SK-MEL-28 melanoma was -25.6% (active).

With `O=C(Nc1cn[nH]c1-c1nc2ccc(CN3CCOCC3)cc2[nH]1)NC1CC1`, the growth with DU-145 prostate was 41%; with K-562 leukemia it was 12.7%; in the test with MALME-3M melanoma, 51.8%; in the test with MDA-MB-231 breast it was 1.37% (active); with RXF 393 renal, -56.5% (active); with SF-268 CNS, 23.8%. Besides, the growth in the test with SF-295 CNS is -10.5% (active); in the test with SF-539 CNS, -60.9% (active); with UACC-257 melanoma it was 59.7%; with M14 melanoma, 34%; with HCT-15 colon, 50.2%; in the test with SNB-75 CNS, -42.1% (active). Besides, the growth in the test with SNB-19 CNS is 19.5%; with U251 CNS, 18.6%; in the test with PC-3 prostate, 38.5%; with SK-MEL-5 melanoma it was 36.1%; in the test on UACC-62 melanoma, 25.1%; in the test on LOX IMVI melanoma it was 1.79% (active). Moreover, in the test with SK-MEL-28 melanoma, the growth was 39.5%.

Consider `Cc1cn(-c2cc(NC(=O)c3ccc(C)c(Nc4nccc(-c5cccnc5)n4)c3)cc(C(F)(F)F)c2)cn1`, for which the growth in the test on DU-145 prostate is 46%; with K-562 leukemia, -11.1% (active); in the test on MALME-3M melanoma it was -15% (active); in the test with MDA-MB-231 breast it was 40%; in the test with RXF 393 renal, -4.7% (active); in the test with SF-268 CNS it was 55.8%. Moreover, the growth in the test on SF-295 CNS is 42.9%; in the test on SF-539 CNS, 82.4%; in the test with UACC-257 melanoma, 34.5%; with M14 melanoma, 8.64% (active); in the test with HCT-15 colon, 22.8%; in the test with SNB-75 CNS it was 55.7%. For the same compound, the growth in the test on SNB-19 CNS is 69.9%; in the test with U251 CNS, 37.5%; in the test with PC-3 prostate, 26%; in the test with SK-MEL-5 melanoma, -22.5% (active); in the test with UACC-62 melanoma it was 9.88% (active); in the test with LOX IMVI melanoma, 44.1%. Moreover, in the test with SK-MEL-28 melanoma, the growth was -27.1% (active).

For the compound `O=C1NC(=O)C(c2cnc3ccccn23)=C1c1cn2c3c(cc(F)cc13)CN(C(=O)N1CCCCC1)CC2`, the growth is 68.7% with DU-145 prostate; 27.9% with K-562 leukemia; 64.6% with MALME-3M melanoma; 70.2% with MDA-MB-231 breast; 16.6% in the test on RXF 393 renal; 64.7% in the test with SF-268 CNS. Besides, the growth in the test on SF-295 CNS is 35.7%; in the test on SF-539 CNS it was 53.8%; in the test with UACC-257 melanoma it was 67.1%; with M14 melanoma, 50.7%; in the test with HCT-15 colon, 56.7%; in the test with SNB-75 CNS, 37.4%. Also, the growth is 71.1% with SNB-19 CNS; 36.3% with U251 CNS; 41.8% with PC-3 prostate; 32.8% in the test on SK-MEL-5 melanoma; 27.5% in the test on LOX IMVI melanoma; 76.8% in the test with SK-MEL-28 melanoma.

On to `COC(=O)[C@@H](NC(=O)[C@@H](OC)[C@@H]1Cc2cc3cc(OC4CC(OC5CC(O)C(O)C(C)O5)C(O)C(C)O4)c(C)c(O)c3c(O)c2C(=O)[C@H]1OC1CC(OC2CC(OC3CC(C)(O)C(O)C(C)O3)C(O)C(C)O2)C(O)C(C)O1)C(C)C` (stereo not given in full), for which the growth in the test on DU-145 prostate is 7.21% (active); in the test on K-562 leukemia it was 5.81% (active); with MALME-3M melanoma, -12.3% (active); with MDA-MB-231 breast, 10.9%; with RXF 393 renal, -68% (active); in the test with SF-268 CNS, 6.33% (active). Also, the growth in the test with SF-295 CNS was -32.5% (active); in the test on SF-539 CNS it was -22.4% (active); in the test on UACC-257 melanoma, 3.21% (active); in the test with M14 melanoma, 5.18% (active); in the test on HCT-15 colon it was 23.9%; in the test on HT29 colon, 6.32% (active). The growth in the test on SNB-75 CNS is -24.3% (active); in the test on U251 CNS, -28.1% (active); in the test with PC-3 prostate, 18.8%; with SK-MEL-5 melanoma, -74.3% (active); in the test with UACC-62 melanoma, -65.1% (active); in the test with LOX IMVI melanoma, -76.2% (active). The growth in the test with SK-MEL-28 melanoma was -1.86% (active).

As to `Cc1ccc(F)c(NC(=O)Nc2ccc(-c3cccc4[nH]nc(N)c34)cc2)c1`, the growth in the test with DU-145 prostate was 27.5%; in the test on K-562 leukemia, 7.81% (active); in the test on MALME-3M melanoma, -4.64% (active); with MDA-MB-231 breast, 9.7% (active); in the test with RXF 393 renal, -20.1% (active); in the test with SF-268 CNS, 30%. For the same compound, the growth with SF-295 CNS is 42.8%; in the test with SF-539 CNS it was 3.67% (active); with UACC-257 melanoma, 16%; with M14 melanoma, 28.3%; in the test on HCT-15 colon it was 7.06% (active); with SNB-75 CNS it was 29.8%. Further, the growth in the test with SNB-19 CNS is 27.2%; with U251 CNS, 12.9%; in the test on PC-3 prostate, 30.8%; in the test with SK-MEL-5 melanoma it was 34.6%; in the test with UACC-62 melanoma it was 37.1%; in the test on SK-MEL-28 melanoma, 36.1%.

As to `CCOc1cc2ncc(C#N)c(Nc3ccc(OCc4ccccn4)c(Cl)c3)c2cc1NC(=O)/C=C/CN(C)C`, the growth with DU-145 prostate is 4.49% (active); in the test with K-562 leukemia, -47.5% (active); in the test on MALME-3M melanoma, -72.3% (active); in the test with MDA-MB-231 breast, -40% (active); with RXF 393 renal, -77.4% (active); in the test on SF-268 CNS, -36.7% (active). Further, the growth in the test on SF-295 CNS is 54.1%; in the test with SF-539 CNS, 22%; in the test on UACC-257 melanoma, 52.8%; in the test with M14 melanoma it was -82.4% (active); in the test on HCT-15 colon, -0.289% (active); in the test with SNB-75 CNS it was 34.1%. The growth is -44.2% (active) in the test on SNB-19 CNS; 3.18% (active) in the test with U251 CNS; 9.27% (active) with PC-3 prostate; 14.8% in the test with SK-MEL-5 melanoma; -64.1% (active) in the test on UACC-62 melanoma; -67.8% (active) with LOX IMVI melanoma. For the same compound, the growth in the test with SK-MEL-28 melanoma was -79.5% (active).

Regarding `Cc1cc(Nc2cc(N3CCN(C)CC3)nc(/C=C/c3ccccc3)n2)n[nH]1`, the growth in the test with DU-145 prostate is 26.9%; in the test with K-562 leukemia, -18.8% (active); with MALME-3M melanoma it was -60.6% (active); in the test with MDA-MB-231 breast, 9.8% (active); in the test on RXF 393 renal, -86.6% (active); in the test with SF-268 CNS it was -26.1% (active). In addition, the growth in the test on SF-295 CNS was -17% (active); with SF-539 CNS, -79.1% (active); with UACC-257 melanoma it was -73.4% (active); in the test on M14 melanoma, -76.6% (active); in the test on HCT-15 colon it was 13.4%; in the test on HT29 colon, -34.3% (active). In addition, the growth was -97.1% (active) in the test with SNB-75 CNS; -29.9% (active) in the test with U251 CNS; 16.5% in the test with PC-3 prostate; -88.7% (active) with SK-MEL-5 melanoma; -69.9% (active) in the test on UACC-62 melanoma; -92.6% (active) in the test on LOX IMVI melanoma. Further, the growth in the test on SK-MEL-28 melanoma is -65.4% (active).
